Measured values reported in PubChem BioAssay AID1159580 (chemical genetic matrix, 2015).
Out of some 5,500 compounds screened, about 2,000 (36%) were called active. Roughly 18% stayed inconclusive and do not appear here. Cut-off read from the data, not from the text of the source: active = normalized growth mostly below about 0.91 (no sharp cut-off); inconclusive = no clear call, values can overlap the other calls; inactive = mostly above about 0.92. The list shows a part of the results.

Test: chemical genetic growth profiling, strain panel (AID 1159580);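 note: tested at 20 µM; growth read once vehicle control cultures reached saturation at 30 °C; 1 = growth at the plate median or of vehicle wells; lower values mean less growth of the strain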
Conditions: S. cerevisiae deletion strains, growth OD

Measured: normalized growth

Cc1ccc(OCc2nnc(SCC(=O)Nc3cccc4c3OCO4)n2-c2ccccc2)c2c1CCC2
inactive: locus YAL013W, strain DEP1, hits give low values 1.01 | locus YBR229C, strain ROT2, hits give low values 1.01 | locus YCL061C, strain MRC1, hits give low values 1 | locus YDL101C, strain DUN1, hits give low values 0.992 | locus YDR150W, strain NUM1, hits give low values 0.982 | locus YEL061C, strain CIN8, hits give low values 0.99 | locus YGR078C, strain PAC10, hits give low values 1 | locus YGR229C, strain SMI1, hits give low values 0.993 | locus YHR030C, strain SLT2, hits give low values 1 | locus YHR087W, strain rtc3, hits give low values 0.992 | locus YJR043C, strain POL32, hits give low values 1 | locus YJR075W, strain HOC1, hits give low values 1.01 | locus YKL190W, strain CNB1, hits give low values 0.973 | locus YLR039C, strain RIC1, hits give low values 0.991 | locus YLR058C, strain SHM2 (second series), hits give low values 1.01 | locus YLR085C, strain ARP6, hits give low values 0.995 | locus YLR262C, strain YPT6, hits give low values 0.985 | locus YML094W, strain GIM5, hits give low values 0.98 | locus YMR219W, strain ESC1, hits give low values 0.999 | locus YMR263W, strain SAP30, hits give low values 1.01 | locus YNL128W, strain TEP1, hits give low values 0.984 | locus YNL153C, strain GIM3, hits give low values 1 | locus YNL298W, strain CLA4 (second series), hits give low values 0.988 | locus YNL322C, strain KRE1, hits give low values 0.992 | locus YNR030W, strain Alg12, hits give low values 0.995 | locus YPL055C, strain LGE1, hits give low values 0.991 | locus YPL241C, strain CIN2, hits give low values 0.999 | locus YPR135W, strain CTF4, hits give low values 1.02
